Screens deposited in PubChem by National Center for Advancing Translational Sciences (NCATS).
Shown is part of a subset that was picked to be rich in hits.
Pf Dd2 inh – Plasmodium falciparum Dd2 growth inhibition; Potency, µM (series often up to 28.9 µM), without a hit: at the highest dose activity, negative = inhibition, usual class: inhibitors; hit rate 4.3% among 120,000; P. falciparum Dd2 growth, SYBR Green, 72 h; active means well fitted inhibition curve with a large enough effect;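 further: plate controls were DMSO vehicle for no effect and reference drug for full effect; nearly all actives have a fitted effect of over 65% in size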
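Infected erythrocytes (Dd2, 0.3% parasitemia, 2.5% hematocrit final) are added to compound in RPMI-1640/Albumax II medium, grown 72 h at 37C in low oxygen, then lysed with saponin/Triton-X containing SYBR Green and read by fluorescence.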
An asterisk follows results filed as active; i = inactive; [ ] = dose if it differs, or a comment. Potency means the concentration at half of the fitted maximal effect.

SMILES	Pf Dd2 inh
COc1ccc(CN2CCC3(CC2)C(=O)NCN3Cc2ccc(Cl)cc2)cc1	3.2µM*
CCn1ccc(C(=O)N2CC(Oc3cccc(-c4nc(C)no4)c3)C2)n1	-24%[5.79 µM]
Cc1nc(C)c(C(=O)N2C[C@@H](Oc3ccccc3)C[C@H]2C(=O)NC2CC2)s1	-4%
Cc1c(C)n(Cc2ccccc2)c2ccc(C(=O)NCc3ccco3)cc12	7.1µM*
COC(=O)CN1C(=O)[C@@H]2C[C@@H](O)CN2C2(CN(C3CCCC3)C2)C1=O	0%[44.1 µM]
CCCC(=O)N1CCC2(CC1)NCCc1c2[nH]c2ccc(OC)cc12	-8%
COc1ccc(C2Nc3ccccc3-c3cc(C)nn32)c(OC)c1 (stereo not given)	-2%
Cc1noc(C)c1[S+](=O)([O-])N1CCC2(C1)N=C(c1ccncc1)C(=O)N2 (stereo not given)	5%
O=C1Nc2ccccc2CC12CCN(Cc1cncs1)CC2	i
O=C(c1cccc(F)c1)N1CCC(Oc2ccccc2-c2nc(C3CCOCC3)no2)C1 (stereo not given)	-2%
O=C([C@@H]1C[C@@H](O)[C@H](O)[C@@H]2NC(=S)N(c3ccc(F)cc3)[C@@H]21)N1CCCCC1	-19%[44.1 µM]
Cc1ccc(C2=CC(c3c(F)cccc3Cl)n3ncnc3N2)cc1C (stereo not given)	3%
CC1(C)[C@H](Cc2cc(COc3ccccc3)on2)C[C@@H]1NC(=O)C1CCCC1	i
Cc1nc(CN2CCN(C(C(=O)O)c3cc4ccccc4o3)CC2)cs1 (stereo not given)	17%
CC(C)NC(=O)N1CCC(OCCOc2cccnc2)CC1	63%
COc1ccccc1CNc1nc2ccccc2c2nc(-c3cccc(C)c3)nn12	i
Cc1ccc(-c2[nH]ncc2CN)cc1	-24%
COc1ccc2[nH]c3c(c2c1)CCNC31CCN(C(=O)C(C)C)CC1	i
Cc1cc(C)c(Cn2c3ccccc3c3cnn(CC(=O)N4CCCCCC4)c(=O)c32)c(C)c1	7.1µM*
O=C(c1ccccc1)N1CCC2(C1)C(=NC1CCCC1)NC(=O)N2c1cc(F)cc(F)c1 (stereo not given)	-4%
CC(=O)NCCNC(=O)[C@@H]1Cc2cn(Cc3cc(C)on3)c3cccc(c23)[C@H](CC(C)C)N1	i
Cc1ccc(S(=O)(=O)c2cn(C)c3cc(N4CCN(c5ccccc5)CC4)c(F)cc3c2=O)cc1	-24%
CCc1cccc2c(C(CC(=O)NCCOC)c3ccc(OC)c(OC)c3)c[nH]c12 (stereo not given)	-20%
Nc1nc2c(c(=O)[nH]1)CCN(C(=O)CC(c1ccccc1)c1ccco1)C2 (stereo not given)	-3%
O=C1c2[nH]nc(-c3ccccc3O)c2C(c2cccc(O)c2)N1Cc1ccncc1 (stereo not given)	12%
SMILES	Pf Dd2 inh
COc1ccc(-c2noc(-c3cccn3CC(=O)Nc3cccc(Cl)c3)n2)cc1F	2.5µM*
O=C(C1CCCC1)N1CC2(CCCN(Cc3ccc(Cl)cc3)C2)Cc2ccccc21 (stereo not given)	13µM*
COc1ccccc1NC(=O)Cn1c(=O)n(Cc2ccco2)c(=O)c2cccnc21	13%
O=Cc1ccccc1-c1ccc(OC(F)(F)F)cc1	-5%[76.6 µM]
CC(C)c1ccc(-c2noc(SCC(=O)N3CCN(c4ccc(F)cc4)CC3)n2)cc1	0.45µM*
C[C@H]1[C@@H]2[C@@H](O)C([C@H](C)C(=O)NCc3cccs3)CC[C@@]2(C)CC[C@@H]1NC(=O)c1cncnc1 (stereo not given in full)	i
O=C(NCCOc1ccccc1)c1nc2c(o1)CCN(Cc1cccc(F)c1)CC2	i
CCc1ccc(-c2nc(CSCC(=O)N3CCN(c4ccc(F)cc4)CC3)c(C)o2)cc1	i
Cc1cc(C(=O)N2CCC3(CC(=O)NC3=O)C2)c(-c2ccccc2)o1 (stereo not given)	7%
CCOc1ccc(N2CC(c3nc4ccccc4n3CCC3CCCCC3)CC2=O)cc1 (stereo not given)	11µM*
CN(C)C(=O)c1cccnc1OC1CCN(C(=O)c2ccc(F)c(F)c2)C1 (stereo not given)	1%
COc1cccc2cc(-c3nc(Nc4cccc(C)c4C)sc3C)c(=O)oc12	5%
O=C(c1ccc2c(c1)N(Cc1ccc(Cl)cc1)C(=O)c1ccccc1S2=O)N1CCCCC1 (stereo not given)	-11%
CC(=O)N1CCC2(CC1)CN(C(=O)c1ccc(Cl)cc1)CCO2	4%
COC[C@H]1CCCN1Cc1nc(C2(O)CCN(C3CCN(C)CC3)CC2)cs1	-8%[44.1 µM]
COc1cc(C(=O)N2CCCN(C)c3ccccc32)cc(OC)c1OC	i
O=C(N[C@H]1CCN2C(=O)c3ccc(Cl)cc3NC(=O)[C@H]12)c1cccs1	-18%[44.1 µM]
O=C(c1ccn[nH]1)N1CCCCC1c1noc(COc2ccc(F)cc2)n1 (stereo not given)	-22%
COc1cccc(Cc2nc(C3CC(=O)N(C4CCCCC4)C3)no2)c1 (stereo not given)	i
O=C(Cc1ccc(Cl)cc1)NC1CCN(c2ccccc2)C1=O (stereo not given)	-10%
O=C(C1CCN(c2nc(-c3ccccc3)nc3c2CCC3)CC1)N1CCCNCC1	8.9µM*
CN1CCN(C(=O)N2CCC(c3nccn3CC3CC3)CC2)CC1	12%
Cn1nccc1CN1CCC2(CC1)Cc1ccccc1NC2=O	-24%[44.1 µM]
Cc1ccc(C)c(Cn2c(=O)n(Cc3ccc4c(c3)OCO4)c(=O)c3oc4ccccc4c32)c1	37%
COc1ccc(C(=O)N2CCN(c3cc(-c4ccccc4)[nH]n3)CC2)c(OC)c1	-13%
SMILES	Pf Dd2 inh
COc1ccc(CN2Cc3cc(NC(=O)c4ccc(Cl)cc4)ccc3OC(C)C2=O)c(OC)c1 (stereo not given)	i
COc1cccc(CN[C@@H]2CCC[C@@H](C(=O)N(C)Cc3cccnc3)CC(=O)N(C)C2)c1	-17%
CCCCN1C(=O)c2ccccc2C(C(=O)NCc2cccnc2)C12CCCCC2 (stereo not given)	-19%
CCCCNC(=O)C1c2ccccc2C(=O)N(Cc2ccccc2)C12CCCC2 (stereo not given)	-6%
Cc1ccc(-n2c(-c3ccco3)nc3c(cnn3-c3ccc(C)cc3)c2=O)cc1	11µM*
O=c1[nH]c(N2CCOCC2)nc2c1CCN(Cc1cc(F)cc(F)c1)CC2	-2%[5.79 µM]
C#CCN(C)C(=O)C[C@@H]1c2nc(NC(=O)CCCCC)sc2C[C@@H]2[C@](C)(CO)[C@H](O)CC[C@]21C	10µM*
CCOC(=O)c1ccc(N2C(=O)c3[nH]nc(-c4ccccc4)c3C2c2ccc(CC)cc2)cc1 (stereo not given)	10µM*
CS(=O)(=O)c1ccc(CN2CCOC[C@H]2c2ncc(-c3cccc(Cl)c3)[nH]2)cc1	i
Cc1cccc(C(C(=O)NCc2cc(-c3cccc(F)c3)no2)N(C)C)c1 (stereo not given)	-13%
CCN(C(=O)CN1C(=O)c2ccccc2Sc2ccc(C(=O)OC)cc21)c1cccc(C)c1	11µM*
Cc1cc(C)n(CC(=O)N[C@@H]2CN(Cc3ccccc3)C[C@H]2CN(C)C)c(=O)n1	29%
COCCNC(=O)CC(c1ccccc1OC)c1cn(C)c2ccccc12 (stereo not given)	i
CCN1C(=O)CN(C(=O)c2ccoc2)CC12CCOCC2	i
CCCCCC(=O)Nc1nc2c(s1)C[C@@H]1[C@](C)(CO)[C@H](O)CC[C@@]1(C)[C@@H]2CC(=O)Nc1cccc(O)c1	13µM*
Cc1ncoc1C(=O)N1CC[C@@H]2COCCN(Cc3ccncc3)[C@@H]2C1	4%
